According to PubChem BioAssay (NCATS):
Where “and” joins values, the source holds several entries; their conditions need not be identical. Equal values may be shown once. Records with an inconclusive call do not appear. Some structures have more than one record in an assay (separate samples or runs), and their calls can disagree. Calls of active or inactive are those of the source. Unless noted, calls come from the whole dose curve; as a rule, active = well fitted curve in the direction sought with a large enough effect; inconclusive = small, poorly fitted or top-dose-only effect, or another doubt; inactive = no such curve, though single readings can be large; an effect the other way counts as inactive or inconclusive.

Experiments:
[1] = biological target: Mitogen-activated protein kinase 10 (Mus musculus) (UniProt Q61831); test: JNK3 AlphaScreen Assay (AID 530; active = well fitted curve in either direction with a large enough effect, not every such curve was filed as active;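 note: kinase came from lysate of stimulated human HepG2 cells; signal reports phosphorylation of biotinylated GST-cJun 1-79 at Ser73 with 10 µM ATP; % is set by controls: 0 for no effect and ±100 for the full control effect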); settings: JNK3 lysate, c-Jun phosphorylation; series mostly up to 57.1 µM
Summary of the method: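 Biotinylated GST-cJun(1-79) served as substrate for JNK3 in HepG2 lysates stimulated with IL-1beta and TNF-alpha. ATP was 10 uM final, pH 7.6. Ser73 phosphorylation was quantified by AlphaScreen (680 nm excitation).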

[2] = Cell Viability - N2a (AID 540); settings: N2a mouse neuroblastoma cell viability; activity change, negative = cytotoxicity: at 92.2 µM (top of the series); note: nearly all actives have a fitted effect of over 45% in size; note: potency is the fitted concentration of half-maximal effect;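 for activity change, negative = cytotoxicity: plate controls were DMSO alone for no effect and tamoxifen control for full effect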
Summary of the method: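 N2a mouse neuroblastoma, 1500 cells/well, 5 hr settle; compound 40 hr, 37 °C; CellTiter-Glo 20 min RT; luminescence; Hill-fit AC50.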

[3] = Cell Viability - NIH 3T3 (AID 541); settings: NIH 3T3 cell viability, qHTS; activity change, negative = cytotoxicity: at 92.2 µM (top of the series);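 note: cells exposed to compound for 40 hours; nearly all actives have a fitted effect of over 25% in size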; note: potency is the fitted concentration of half-maximal effect;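 for activity change, negative = cytotoxicity: plate controls were DMSO alone for no effect and tamoxifen positive control for full effect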
Summary of the method: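 qHTS format; 40 hr compound exposure, 37 °C; CellTiter-Glo luminescence (cellular ATP) read-out after 20 min at RT. Decrease in ATP = cytotoxicity; AC50 from standard Hill fit.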

[4] = Cell Viability - HUV-EC-C (AID 542); settings: HUV-EC-C endothelial cell viability, qHTS; series mostly up to 92.2 µM;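 note: cells exposed to compound for 40 hours; nearly all actives have a fitted effect of over 35% in size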; note: potency is the fitted concentration of half-maximal effect; for activity change, negative = cytotoxicity: % is set by controls: 0 for no effect and ±100 for the full control effect
Summary of the method: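 Luminescent ATP read-out (CellTiter-Glo, 20 min room temperature) after 40 hr compound treatment of HUV-EC-C cells at 37 °C. Concentration-response data fitted with the standard Hill equation to give AC50; tamoxifen and doxorubicin served as positive controls.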

[5] = Cell Viability - H-4-II-E (AID 543); settings: H-4-II-E rat hepatoma viability; series mostly up to 92.2 µM;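 note: cells exposed to compound for 40 hours; nearly all actives have a fitted effect of over 35% in size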; note: potency is the fitted concentration of half-maximal effect
Summary of the method: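 qHTS, rat hepatoma H-4-II-E, 1500 cells/well; 40 hr compound exposure, 37 °C; CellTiter-Glo ATP luminescence after 20 min RT; AC50 by standard Hill fit.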

[6] = Cell Viability - SH-SY5Y (AID 544); settings: SH-SY5Y neuroblastoma cell viability; series mostly up to 92.2 µM;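 note: cells exposed to compound for 40 hours; nearly all actives have a fitted effect of over 55% in size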; note: potency is the fitted concentration of half-maximal effect
Summary of the method: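 SH-SY5Y, 1500 cells/well, 5 hr pre-incubation 37 °C; cpd 40 hr 37 °C; CellTiter-Glo 20 min RT; luminescence (ATP) read. qHTS concentration-response, Hill fit → AC50. Tamoxifen, doxorubicin as positive controls.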

[7] = Cell Viability - Renal Proximal Tubule (AID 545); settings: renal proximal tubule cells viability; series mostly up to 91.7 µM;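 note: cells exposed to compound for 40 hours; nearly all actives have a fitted effect of over 40% in size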; note: potency is the fitted concentration of half-maximal effect;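 for activity change, negative = cytotoxicity: 0% = DMSO only and -100% = 100 µM tamoxifen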
Summary of the method: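 Luminescent ATP signal (CellTiter-Glo) served as the viability read-out after 40 hr compound exposure of freshly isolated rat proximal tubule cells at 37 °C. Concentration-dependent ATP loss was fitted with the Hill equation to give AC50.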

[8] = Cell Viability - Mesenchymal (AID 546); settings: mesenchymal cells viability, qHTS; activity change, negative = cytotoxicity: at 91.7 µM (top of the series);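 note: cells exposed to compound for 40 hours before reading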; note: potency is the fitted concentration of half-maximal effect;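 for activity change, negative = cytotoxicity: 0% = DMSO only and -100% = 100 µM tamoxifen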
Summary of the method: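 In this qHTS cytotoxicity format, glomerulus-derived human mesenchymal kidney cells received compound for 40 hr, then luciferase-based ATP quantitation. Concentration-response data were fitted with the Hill equation.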

[9] = Cellular Toxicity (caspase-3) HepG2 (AID 654); settings: HepG2 caspase-3 activation, luminescence; series mostly up to 92.2 µM; note: potency is the fitted concentration of half-maximal effect;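 for caspase-3 activation: cells exposed to compound for 16 hours before reading; 0% = DMSO alone and 100% = caspase signal from 100 µM tamoxifen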
Summary of the method: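 Luminescent Caspase-Glo 3/7 readout after 16 hr compound exposure of human hepatocellular carcinoma HepG2 cells at 37 °C; qHTS concentration-response, normalized DMSO = 0%, 100 uM tamoxifen = 100%; AC50 by standard Hill equation.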

[10] = Cellular Toxicity (caspase-3) HUV-EC-C (AID 656); settings: HUV-EC-C cells, caspase-3 activation (apoptosis), vehicle = 0, 100 µM tamoxifen = 100%; series mostly up to 92.2 µM;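 note: 0% = DMSO basal and 100% = 100 µM tamoxifen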
Summary of the method: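 qHTS; HUV-EC-C, 1000 cells/well; 5 hr settle, 16 hr cmpd, 37°C; Caspase-Glo 3/7, 20 min RT; luminescence. Norm: DMSO = 0%, tamoxifen 100 uM = 100%. Hill-fit AC50.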

[11] = Cellular Toxicity (caspase-3) SHSY5Y (AID 657); settings: SH-SY5Y caspase-3 activation; series mostly up to 91.7 µM;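 note: cells exposed to compound for 16 hours at 37 °C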; note: potency is the fitted concentration of half-maximal effect
Summary of the method: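 qHTS, SH-SY5Y, 1500 cells/well, 5 h pre-incubation 37 °C; compound 16 h 37 °C; Caspase-Glo 3/7 1 h RT; luminescence. Norm.: DMSO = 0, 10 uM staurosporine = 100%. Hill fit → AC50.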

[12] = Cellular Toxicity (caspase-3) BJ (AID 658); settings: BJ fibroblasts, luminescence, normalized: DMSO 0%, staurosporine 100%; series mostly up to 91.7 µM;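 note: cells exposed to compound for 16 hours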
Summary of the method: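 Plated BJ cells (1000/well) rested 5 hr, received compound for 16 hr at 37 °C, then Caspase-Glo 3/7 reagent for 1 hr at room temperature before luminescence reading.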

[13] = Cellular Toxicity (caspase-3) MRC-5 (AID 659); settings: MRC-5 cells, luminescence, normalized: DMSO 0%, 10 µM staurosporine 100%; series mostly up to 91.7 µM
Summary of the method: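 Apoptosis readout in MRC-5 cells: luciferase light generated after caspase 3/7 cleaves a peptide-aminoluciferin substrate, measured post 16 hr compound incubation at 37 °C.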

[14] = Cellular Toxicity (caspase-3) Mesangial (AID 660); settings: mesangial cells; Potency: caspase-3 activation; series mostly up to 91.7 µM;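 note: combined caspase 3 and 7 activity read by Caspase-Glo luminescence; cells exposed to compound for 16 h before the caspase read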
Summary of the method: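 Luminescent Caspase-Glo 3/7 readout (aminoluciferin substrate cleavage, 20 min RT) after 16 h compound exposure at 37 °C of normal human mesangial cells. Signal increase normalized between DMSO basal and 100 uM tamoxifen; Hill-equation AC50.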

[15] = Cellular Toxicity (caspase-3) SK-N-SH (AID 661); settings: SK-N-SH caspase-3 activation, qHTS; series mostly up to 91.7 µM;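 note: cells exposed to compound for 16 hours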; note: potency is the fitted concentration of half-maximal effect
Summary of the method: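 Luminescent Caspase-Glo 3/7 read-out after 16 hr compound exposure of SK-N-SH neuroblastoma cells at 37 °C. Signal increase normalized to DMSO (basal) and 10 uM staurosporine (100%); AC50 from Hill equation fits of qHTS concentration-response data.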

[16] = Cellular Toxicity (caspase-3) H-4-II-E (AID 663); settings: H-4-II-E rat hepatoma; Potency: caspase-3 activation; series mostly up to 92.2 µM; note: potency is the fitted concentration of half-maximal effect;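 for caspase-3 activation: cells exposed to compound for 16 hr before readout; 0% = DMSO basal and 100% = 100 µM tamoxifen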
Summary of the method: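 Caspase 3/7 activation measured in H-4-II-E cells in complete culture medium after 16 hr treatment at 37 °C, using luciferase-coupled substrate readout; AC50 values come from Hill-equation fits of normalized concentration-response data.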

[17] = Cellular Toxicity (caspase-3) Jurkat (AID 655); settings: Jurkat caspase-3 activation, luminescence; series mostly up to 92.2 µM;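 note: cells exposed to compound for 16 h at 37 °C before reading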; note: potency is the fitted concentration of half-maximal effect
Summary of the method: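 5000 Jurkat cells/well; compound 16 hr, 37 °C; Caspase-Glo 3/7 added, 20 min RT; luminescence read. Norm: DMSO = 0%, tamoxifen 100 uM = 100%. AC50, Hill model.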

[18] = biological target: Glucocorticoid receptor (Homo sapiens) (UniProt P04150); test: GR-GFP Redistribution (AID 450;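 active = compounds whose dose series gives a full or clear partial fitted curve of increased nuclear translocation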; note: potency is the fitted concentration of half-maximal effect); settings: U2OS GR-GFP nuclear translocation, laser cytometry, 2 h
[19] = biological target: Glucocorticoid receptor (Homo sapiens) (UniProt P04150); test: GR-EFC Redistribution (AID 451; calls by dose curve; note: potency is the fitted concentration of half-maximal effect); settings: CHO-K1 GR-EFC translocation, beta-gal luminescence, 2 h
Summary of the method: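 CHO-K1 cells stably expressing nuclear-localized β-gal enzyme acceptor and GR fused C-terminally to the enzyme donor fragment; ligand-driven nuclear translocation restores β-gal by complementation. Compounds titrated up to 46 uM final, 2 h at 37 °C; luminescence read.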

[20] = biological target: 3',5'-cyclic-AMP phosphodiesterase 4B (Homo sapiens) (UniProt Q07343); test: qHTS Assay for Inhibitors of PDE-IV (AID 607; active = well fitted activation curve with a large enough effect in the main read-out, with a control signal flat, not every such curve was filed as active; note: % of control where 0% means no effect); settings: HEK293 ACTOne CNG channel cells, membrane potential fluorescence; series mostly up to 22.9 µM
Summary of the method: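 Live HEK293 cells with a modified cyclic nucleotide-gated (CNG) channel report intracellular cAMP via membrane-potential dye fluorescence (ex 535/em 590 nm). Endogenous PDE-IV was targeted. Compounds were tested at up to 22.9 uM final; RO 20-1724 100 uM served as control.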

Sequence of Glucocorticoid receptor (Homo sapiens) (P04150 whole entry, looked up, the tested form may be a part): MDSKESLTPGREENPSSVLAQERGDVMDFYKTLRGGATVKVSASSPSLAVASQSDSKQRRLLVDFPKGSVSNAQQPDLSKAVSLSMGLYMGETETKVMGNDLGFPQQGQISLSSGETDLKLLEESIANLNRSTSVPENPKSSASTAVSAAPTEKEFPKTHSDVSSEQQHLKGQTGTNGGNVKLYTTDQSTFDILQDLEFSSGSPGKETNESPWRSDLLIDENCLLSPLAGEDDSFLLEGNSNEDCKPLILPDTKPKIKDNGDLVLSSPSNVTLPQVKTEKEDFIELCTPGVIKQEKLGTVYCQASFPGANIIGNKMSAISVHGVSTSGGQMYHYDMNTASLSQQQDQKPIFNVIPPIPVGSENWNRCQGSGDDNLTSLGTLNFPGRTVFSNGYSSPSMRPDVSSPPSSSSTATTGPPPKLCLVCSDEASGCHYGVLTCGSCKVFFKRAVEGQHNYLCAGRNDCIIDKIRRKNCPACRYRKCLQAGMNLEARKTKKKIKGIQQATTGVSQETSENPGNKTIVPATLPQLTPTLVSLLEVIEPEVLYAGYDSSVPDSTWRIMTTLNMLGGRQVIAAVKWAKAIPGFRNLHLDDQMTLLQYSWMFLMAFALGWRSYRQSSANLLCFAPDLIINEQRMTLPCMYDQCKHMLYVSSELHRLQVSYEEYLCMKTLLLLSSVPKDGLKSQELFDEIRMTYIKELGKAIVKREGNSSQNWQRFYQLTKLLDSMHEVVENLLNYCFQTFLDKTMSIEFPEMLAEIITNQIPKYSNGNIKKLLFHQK
Sequence of 3',5'-cyclic-AMP phosphodiesterase 4B (Homo sapiens) (Q07343 whole entry, looked up): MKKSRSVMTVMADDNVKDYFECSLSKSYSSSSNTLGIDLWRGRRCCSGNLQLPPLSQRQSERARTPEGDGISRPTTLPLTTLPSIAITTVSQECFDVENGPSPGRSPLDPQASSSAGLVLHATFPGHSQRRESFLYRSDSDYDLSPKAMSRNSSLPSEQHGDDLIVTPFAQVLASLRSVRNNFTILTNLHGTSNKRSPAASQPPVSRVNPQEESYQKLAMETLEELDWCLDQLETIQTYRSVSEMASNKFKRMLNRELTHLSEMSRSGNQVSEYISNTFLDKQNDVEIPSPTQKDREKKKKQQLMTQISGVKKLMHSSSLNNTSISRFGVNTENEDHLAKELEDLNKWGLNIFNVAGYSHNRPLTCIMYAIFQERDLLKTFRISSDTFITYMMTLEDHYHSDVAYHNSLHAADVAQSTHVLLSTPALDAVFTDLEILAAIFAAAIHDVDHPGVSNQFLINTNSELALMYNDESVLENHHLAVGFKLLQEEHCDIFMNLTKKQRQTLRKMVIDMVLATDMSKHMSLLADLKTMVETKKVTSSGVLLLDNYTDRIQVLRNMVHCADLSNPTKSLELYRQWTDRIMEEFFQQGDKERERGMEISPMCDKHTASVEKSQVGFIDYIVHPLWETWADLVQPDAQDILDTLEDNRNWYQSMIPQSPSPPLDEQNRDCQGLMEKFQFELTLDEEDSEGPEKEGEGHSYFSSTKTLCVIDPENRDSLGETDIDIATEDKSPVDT

Oc1c(Br)cc(Br)cc1Br
inactive: outcome [1] | Potency [2] | Potency [3] | Potency [4] | Potency [5] | Potency [6] | Potency [7] | Potency [8] | Potency [9] | outcome [10] | Potency [11] | outcome [12] | outcome [13] | Potency [14] | Potency [15] | Potency [16]

O=C(CCl)c1ccc(Cl)cc1Cl
active: Potency [2] 31.6 µM | activity change, negative = cytotoxicity [3] -145% | Potency [5] 10 µM | Potency [6] 1.26 µM | Potency [8] 31.6 µM | Potency [17] 0.251 µM | Potency [11] 2.51 µM | Potency [15] 1.58 µM
inactive: outcome [1] | Potency [9] | outcome [10] | outcome [12] | outcome [13] | Potency [14]

CC(C)[N+](C)(CCC(C(N)=O)(c1ccccc1)c1ccccc1)C(C)C
inactive: Potency [18] > 20.6 µM | Potency [19] > 20.6 µM | outcome [1] | outcome [20]

CCCCCCCCCCCC[N+](C)(C)CCOc1ccccc1
active: Potency [2] 7.94 µM | activity change, negative = cytotoxicity [3] -137% | Potency [4] 31.6 µM | Potency [5] 39.8 µM | Potency [7] 12.6 µM | Potency [8] 25.1 µM | Potency [9] 39.8 µM
inactive: outcome [1] | Potency [6] | outcome [10] | Potency [11] | Potency [14]

CCCCCCCCC(=O)NCc1ccc(O)c(OC)c1
inactive: Potency [18] > 46 µM | Potency [19] > 46 µM | outcome [20]

C[C@@H]1C[C@@H]([C@H](O)CC2CC(=O)NC(=O)C2)C(=O)[C@@H](C)C1
inactive: outcome [1] | Potency [9] | outcome [10] | Potency [11] | outcome [12] | outcome [13] | Potency [14] | Potency [15]
63.1 nM (active) and inactive: Potency [6]
active: Potency [2] 0.126 µM | Potency [3] 100 nM and 126 nM | Potency [4] 0.1 µM | Potency [5] 126 nM and 100 nM | Potency [8] 79.4 nM and 50.1 nM | Potency [16] 15.8 µM

O=C1NCN(c2ccccc2)C12CCN(CCCOc1ccc(F)cc1)CC2
inactive: Potency [18] > 46 µM | Potency [19] > 46 µM | outcome [1]

CCC(=O)O[C@H]1CC[C@H]2[C@@H]3CCC4=CC(=O)CC[C@]4(C)[C@H]3CC[C@]12C
inactive: Potency [18] > 20.6 µM | Potency [19] > 20.6 µM | outcome [1]

CNC(=O)Oc1cccc2ccccc12
inactive: outcome [1] | Potency [2] | Potency [4] | Potency [5] | Potency [7] | Potency [8] | Potency [9] | Potency [17] | outcome [10] | Potency [11] | outcome [12] | outcome [13] | Potency [14] | Potency [15] | Potency [16]

CN1[C@@H]2CC[C@H]1CC(OC(=O)c1cc(Cl)cc(Cl)c1)C2 (some centres undefined)
inactive: Potency [18] > 46 µM | Potency [19] > 46 µM | outcome [1] | outcome [20]
